Rows were chosen to be rich in hits. Some 6.6% of all compounds tested hit in one or more screens of this group.
Beta apoptosis: beta cell apoptosis inhibition. INS-1E cytokine-induced death, ATP luminescence, 48 h; percent of positive-control rescue, neutral wells zero. protection from apoptosis, % (no concentration beside the values). 300,000 tested, 0.8% active;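 active = Every replicate reaches about 75%, or at least half do and their mean reaches it too, limit read from the data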;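 also: 0% = cytokine-treated negative control wells and 100% = positive control rescue; higher means more ATP so stronger rescue from cytokine killing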
Gli-Sufu block: blocks Gli-Sufu signaling in a luciferase reporter | Sufu-KO-LIGHT fibroblasts, Gli luciferase reporter luminescence | inhibition, % at 5 µM | AID 588413 | 340,000 tested, 0.74% active;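 active = inhibition above about 55%, limit read from the data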;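 also: 0% = DMSO-treated cells and 100% = wells with medium but no cells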
CSC inhib: cancer stem cell inhibition. inhibition, % at 7.5 µM. cancer stem cell-like cells viability, luminescence. AID 2717. 300,000 tested, 1.1% active; in the data active = inhibition above about 75%; tested in HMLE shEcad cells
MPTP inh: permeability transition pore inhibition | isolated mouse mitochondria, Ca2+ swelling absorbance, 30 min | inhibition, % at 10 µM | 360,000 tested, 1.4% active | AID 602449;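 active = inhibition of 50% or more, scaled per plate between neutral and stimulator controls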;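 also: 0% = DMSO wells given calcium and 100% = 1 mM EGTA wells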
Mdm2 MdmX PPI: human Mdm2/MdmX binding inhibition; O15151+Q00987; SaOS-2 split-luciferase Mdm2/MdmX complementation, luminescence; inhibition, % at 8 µM; 330,000 tested, 3% active; AID 485346;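 active = inhibition of at least 50% at 8 µM in the primary screen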
GRIN3A LBD mod: modulates the human NR3A ligand-binding domain; 340,000 tested, 2.5% active; Tm shift relative to glycine control, % at 25 µM; NR3A LBD differential scanning fluorimetry, Tm shift; 0% = protein alone, 100% = glycine-bound protein; AID 1259313;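 active = melting temperature shift of at least 10% of the positive control shift, at one fixed dose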
Gli antag conf: Gli-SUFU antagonism confirmation, single concentration. Sufu-KO-LIGHT cells, Gli luciferase reporter, luminescence. inhibition, % at 5 µM. 2,500 tested, 40% active. shares compounds with Gli-Sufu block;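 active = mean inhibition at 5 µM reaching about 45%, limit read from the data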;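 also: plate controls were DMSO-treated cells for no effect and wells lacking cells for full effect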
SufuKO cytotox: counter-screen for Gli-SUFU antagonists: cytotoxicity; shares compounds with Gli-Sufu block; Sufu-KO-LIGHT cells cytotoxicity, ATP luminescence; cytotoxicity, % at 5 µM; 2,500 tested, 32% active; AID 651994;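 active = mean cytotoxicity at 5 µM above about 25%, limit read from the data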;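 also: cells exposed to compound overnight for roughly 16 to 18 hours; plate controls were DMSO wells with cells for no effect and medium without cells for full effect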
Wnt3a counter: Wnt3a reporter inhibition counter-screen; 2,500 tested, 20% active; AID 651995; inhibition, % at 6.25 µM; Wnt-LIGHT cells, Wnt3a-driven luciferase reporter, luminescence; shares compounds with Gli-Sufu block;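 active = mean inhibition above about 25%, limit read from the data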
* hit, by the source's call.

COc1ccc(CNC(=S)Nc2ccc(-c3ccccc3)cc2)cc1 was read as Beta apoptosis -1, Gli-Sufu block -4, CSC inhib -2, MPTP inh 18, Mdm2 MdmX PPI 21 and GRIN3A LBD mod 6.
C/C(=N\NC(=O)c1c(Cl)cnn1C)c1cccnc1 was read as Gli-Sufu block 0, MPTP inh 2, Mdm2 MdmX PPI 12 and GRIN3A LBD mod 1.
`CS(=O)(=O)Cc1ccc(C(=O)NCC2(N3CCCCC3)CCCCC2)cc1` gave Beta apoptosis -4, Gli-Sufu block 52, CSC inhib -4, MPTP inh -3, Mdm2 MdmX PPI 17, GRIN3A LBD mod -1, Gli antag conf 29, SufuKO cytotox 17 and Wnt3a counter 0.
For CCCCn1c(N)c(N(Cc2ccccc2OC)C(=O)C(C)Oc2cccc(Cl)c2)c(=O)[nH]c1=O (stereo not drawn) the results were MPTP inh 0.
CCOC(=O)C1CCN(C(=O)c2ccc(CNS(=O)(=O)c3ccc(OC)cc3)cc2)CC1 was read as Beta apoptosis 1, Gli-Sufu block 12, MPTP inh 1, Mdm2 MdmX PPI 19 and GRIN3A LBD mod 0.
For FC(F)Oc1ccc(-c2c[n+]3c(n2-c2ccccc2)CCCCC3)cc1 the results were Beta apoptosis 8, Gli-Sufu block 60*, CSC inhib -8, MPTP inh 2, Mdm2 MdmX PPI -5, GRIN3A LBD mod 1, Gli antag conf 70*, SufuKO cytotox 21 and Wnt3a counter -7.
COc1ccc(CNC(=O)C2CCCN2C(=O)NCc2ccccc2)cc1 (stereo not drawn) was read as Beta apoptosis -9, Gli-Sufu block -1, CSC inhib 3, MPTP inh 0, Mdm2 MdmX PPI 30 and GRIN3A LBD mod 0.
For c1ccc(Cn2c(-c3ccccc3)c[n+]3c2SCCC3)cc1 the results were Beta apoptosis 14, Gli-Sufu block 70*, CSC inhib 0, MPTP inh 4, Mdm2 MdmX PPI 22, GRIN3A LBD mod 0, Gli antag conf 67*, SufuKO cytotox 37* and Wnt3a counter 11.
For CCOc1ccc(C(=O)NCC(=O)NCCCSc2ccccc2)cc1OCC the results were Beta apoptosis -3, Gli-Sufu block -5, CSC inhib 2, MPTP inh 0, Mdm2 MdmX PPI 13 and GRIN3A LBD mod 1.
For O=C(CN1C(=O)c2ccccc2C1=O)c1ccc(F)cc1 the results were Beta apoptosis -7, Gli-Sufu block 6, CSC inhib -20, MPTP inh 0, Mdm2 MdmX PPI 9 and GRIN3A LBD mod -3.
Cc1cnc(NC(=O)c2ccc(-c3ccc([N+](=O)[O-])cc3)o2)s1 was read as Beta apoptosis 6, Gli-Sufu block 7, CSC inhib -12, MPTP inh -2, Mdm2 MdmX PPI 32 and GRIN3A LBD mod 2.
For CC(=O)Nc1ccc(C2=CC(=O)C[C@H](c3ccc(Cl)cc3)C2)cc1 the results were Beta apoptosis 0, Gli-Sufu block -18, CSC inhib 29, MPTP inh 1, Mdm2 MdmX PPI 2 and GRIN3A LBD mod -11.
Screening Cc1ccc(C)c(NC(=O)CCN2CCC(C)CC2)c1 returned Beta apoptosis -5, Gli-Sufu block -6, CSC inhib -4, MPTP inh 3, Mdm2 MdmX PPI -9 and GRIN3A LBD mod -4.
Brc1ccc(-c2c[n+]3c(n2-c2ccccc2)SCC3)cc1 was read as Beta apoptosis 49, Gli-Sufu block 63*, CSC inhib 2, MPTP inh 4, Mdm2 MdmX PPI 4, GRIN3A LBD mod 2, Gli antag conf 60*, SufuKO cytotox 25* and Wnt3a counter -4.
For O=C(c1ccc2c(=O)n(-c3ccccc3)c(=S)[nH]c2c1)N1CCCCC1 the results were Beta apoptosis 41, Gli-Sufu block 60*, CSC inhib 0, MPTP inh 22, Mdm2 MdmX PPI 20, GRIN3A LBD mod 2, Gli antag conf 55*, SufuKO cytotox 36* and Wnt3a counter 7.
For Nc1nc2sc3c(c2c(=O)s1)CCCC3 the results were Beta apoptosis -1, Gli-Sufu block -35, CSC inhib 8, MPTP inh 1, Mdm2 MdmX PPI 17 and GRIN3A LBD mod -2.
O=c1cc(O)c2c(=O)n(-c3ccccc3)c3c(c2o1)CCCCC3 was read as Beta apoptosis -3, Gli-Sufu block 7, CSC inhib -8, MPTP inh -3, Mdm2 MdmX PPI -26 and GRIN3A LBD mod -3.
For Nc1ncnc(Nc2ccccc2Oc2ccccc2)n1 the results were Gli-Sufu block -2, MPTP inh 2 and GRIN3A LBD mod 1.
Screening COc1ccc(/C=C/C(=O)c2ccccc2)c(OC)c1 returned Beta apoptosis -1, Gli-Sufu block -29, CSC inhib 2, MPTP inh 1, Mdm2 MdmX PPI -34 and GRIN3A LBD mod -4.
Screening O=C(CNC(=O)c1cc(Cl)nc2ccccc12)Nc1ccccc1Br returned Beta apoptosis -6, Gli-Sufu block 2, CSC inhib -8, MPTP inh -1, Mdm2 MdmX PPI 16 and GRIN3A LBD mod 0.
`COc1ccc(-c2c[n+]3c(n2-c2ccccc2)SCC3)cc1` gave Gli-Sufu block 76*, CSC inhib -4, MPTP inh 5, Mdm2 MdmX PPI 41, GRIN3A LBD mod 3, Gli antag conf 80*, SufuKO cytotox 25* and Wnt3a counter 42*.
Screening COc1ccc(CNC2CCN(Cc3ccccc3)CC2)cc1 returned Beta apoptosis 4, Gli-Sufu block 58*, CSC inhib 4, MPTP inh -2, Mdm2 MdmX PPI -9, GRIN3A LBD mod 2, Gli antag conf 18, SufuKO cytotox 8 and Wnt3a counter -9.
For Cc1cccc(C)c1NC(=O)C(c1ccncc1)n1c(=O)c(-c2ccco2)nc2ccccc21 (stereo not drawn) the results were MPTP inh -1.
